# High-throughput results: PubChem, several laboratories
# CYP2C9 activ – increases human cytochrome P450 2C9 activity; P11712; recombinant CYP2C9, luciferin-H conversion, luminescence; stronger effect = higher value; factor 1 = untreated enzyme, 0 = blocked; activation factor at 5 µM; actives 1.4% (n = 96,000); AID 1024;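 active = activation factor of 2 or more for CYP2C9 at a 5 µM dose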
# CYP2C19 inh – inhibitors of human CYP2C19; CYP2C19 Supersomes, luciferin-H EGE luminescence, 30 min; inhibition, % at 5 µM; actives 21% (n = 96,000);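 active = CYP2C19 inhibition above a set limit at 5 µM in the primary screen, cut at about 50% in these data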
# Cav3 T inh – human Cav3.2 channel inhibition, primary screen. O95180. Cav3.2-expressing cells, Fluo-4 calcium fluorescence FDSS; stronger effect = lower value. B-score at 10 µM. actives 4% (n = 100,000). AID 449739;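 active = single-dose well whose peak fluorescence ratio is a statistical outlier from its plate by either plate-standardised score or position-corrected B-score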
# Target sequence (O95180 whole entry, looked up): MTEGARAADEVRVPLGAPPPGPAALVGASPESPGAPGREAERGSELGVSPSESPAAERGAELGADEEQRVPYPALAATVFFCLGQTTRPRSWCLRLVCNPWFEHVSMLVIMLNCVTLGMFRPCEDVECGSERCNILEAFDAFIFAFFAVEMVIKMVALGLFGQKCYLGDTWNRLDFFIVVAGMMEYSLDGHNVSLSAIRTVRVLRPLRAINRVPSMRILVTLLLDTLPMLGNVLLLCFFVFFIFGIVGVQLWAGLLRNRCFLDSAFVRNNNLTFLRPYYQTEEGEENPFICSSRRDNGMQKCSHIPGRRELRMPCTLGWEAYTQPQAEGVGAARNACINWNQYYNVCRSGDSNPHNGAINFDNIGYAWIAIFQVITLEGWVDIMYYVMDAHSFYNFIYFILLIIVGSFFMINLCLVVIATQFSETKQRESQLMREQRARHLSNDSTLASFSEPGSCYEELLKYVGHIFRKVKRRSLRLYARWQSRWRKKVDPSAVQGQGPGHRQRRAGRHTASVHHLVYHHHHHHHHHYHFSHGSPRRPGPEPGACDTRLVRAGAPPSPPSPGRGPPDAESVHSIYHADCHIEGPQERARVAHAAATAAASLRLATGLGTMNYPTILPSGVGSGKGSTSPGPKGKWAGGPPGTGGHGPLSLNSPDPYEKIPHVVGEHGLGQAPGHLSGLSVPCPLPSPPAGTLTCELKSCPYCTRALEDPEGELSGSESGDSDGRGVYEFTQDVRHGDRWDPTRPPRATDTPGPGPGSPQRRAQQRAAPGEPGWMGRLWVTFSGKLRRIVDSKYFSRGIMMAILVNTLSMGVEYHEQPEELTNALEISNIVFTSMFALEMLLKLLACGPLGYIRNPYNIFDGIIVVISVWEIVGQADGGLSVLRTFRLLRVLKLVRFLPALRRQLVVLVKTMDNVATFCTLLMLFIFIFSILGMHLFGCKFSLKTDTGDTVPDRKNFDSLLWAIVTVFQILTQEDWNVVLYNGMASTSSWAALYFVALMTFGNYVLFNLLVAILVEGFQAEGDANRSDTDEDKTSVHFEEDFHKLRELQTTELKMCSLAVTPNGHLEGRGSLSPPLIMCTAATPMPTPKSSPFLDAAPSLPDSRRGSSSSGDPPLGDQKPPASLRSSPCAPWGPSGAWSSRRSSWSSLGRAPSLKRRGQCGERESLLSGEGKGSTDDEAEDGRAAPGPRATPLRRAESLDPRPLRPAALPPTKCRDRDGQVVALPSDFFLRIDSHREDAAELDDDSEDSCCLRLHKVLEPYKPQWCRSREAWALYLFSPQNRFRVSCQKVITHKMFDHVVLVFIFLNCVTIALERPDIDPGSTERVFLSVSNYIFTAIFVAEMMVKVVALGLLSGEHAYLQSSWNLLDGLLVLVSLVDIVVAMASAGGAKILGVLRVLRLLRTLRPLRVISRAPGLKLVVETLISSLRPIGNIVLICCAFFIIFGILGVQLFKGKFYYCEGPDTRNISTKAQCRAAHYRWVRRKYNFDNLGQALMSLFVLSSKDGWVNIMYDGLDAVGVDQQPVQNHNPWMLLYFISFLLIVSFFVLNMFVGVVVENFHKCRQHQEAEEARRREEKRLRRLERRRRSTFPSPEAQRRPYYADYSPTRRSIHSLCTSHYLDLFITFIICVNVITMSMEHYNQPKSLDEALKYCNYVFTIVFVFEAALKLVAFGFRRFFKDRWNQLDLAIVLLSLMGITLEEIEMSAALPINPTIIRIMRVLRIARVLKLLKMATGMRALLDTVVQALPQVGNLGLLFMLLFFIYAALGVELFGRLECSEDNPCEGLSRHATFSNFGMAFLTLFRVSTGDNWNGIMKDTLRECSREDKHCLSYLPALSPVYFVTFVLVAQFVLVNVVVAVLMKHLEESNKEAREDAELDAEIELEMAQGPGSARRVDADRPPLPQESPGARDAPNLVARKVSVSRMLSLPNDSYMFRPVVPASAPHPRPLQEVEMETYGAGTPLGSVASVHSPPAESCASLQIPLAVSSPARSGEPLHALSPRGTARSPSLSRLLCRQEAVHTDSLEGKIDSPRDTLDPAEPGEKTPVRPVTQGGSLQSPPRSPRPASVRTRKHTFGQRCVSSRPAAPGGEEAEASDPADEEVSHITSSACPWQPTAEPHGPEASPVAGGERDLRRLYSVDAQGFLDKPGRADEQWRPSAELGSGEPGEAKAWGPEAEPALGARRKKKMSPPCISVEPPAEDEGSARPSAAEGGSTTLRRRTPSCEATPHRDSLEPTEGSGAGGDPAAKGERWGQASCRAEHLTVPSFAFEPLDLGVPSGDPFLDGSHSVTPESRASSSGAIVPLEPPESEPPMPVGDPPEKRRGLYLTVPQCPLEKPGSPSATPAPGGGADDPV
# CYP2C9 inh – human CYP2C9 inhibition; P11712; inhibition, % at 5 µM; AID 777; CYP2C9 Supersomes, luciferin-H conversion, luminescence; actives 20% (n = 96,000);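 active = blocking of liver enzyme CYP2C9 beyond about 50% at 5 µM, limit read from the data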
# CYP2C19 act – cytochrome P450 2C19 (human) activation; P33261; recombinant CYP2C19, luciferin-H EGE luminescence; stronger effect = higher value; 0 = fully inhibited enzyme, 1 = untreated enzyme; activation factor at 5 µM; 96,000 tested, under 10 active; AID 1025;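 active = activation factor of at least 2 at 5 µM in the primary screen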
# A number is an active result; – = inactive; · = not tested or not shown. Sampled rows, rich in hits. Any-hit rate of the full collection: about 27%.
SMILES,CYP2C9 activ,CYP2C19 inh,Cav3 T inh,CYP2C9 inh,CYP2C19 act
CC1CCN(C(=O)CNC(=O)Cn2ccc3ccccc3c2=O)CC1,–,–,·,–,–
O=S(=O)(c1cccs1)N1CCN(Cc2nc3ccccc3s2)CC1,–,84.7,–,83.2,–
CCCc1cc(C(=O)Nc2nccs2)cs1,–,–,–,52,–
Cc1cc(C)n2ncc(C(=O)NCc3ccc(Cl)cc3)c2n1,–,75,–,–,–
CC1=CC(C)(C)N(C(=O)CSc2nnc(C)s2)c2ccc(C)cc21,–,–,–,–,–
Cc1cc(C)c2nc3s/c(=C/c4ccc5c(c4)n(C)c(=O)n5C)c(=O)n3c2c1,–,–,·,–,–
O=C(NC1=NCCS1)c1nc(-c2ccccc2)n(-c2ccccc2)n1,–,–,–,–,–
Cc1ccc(S(=O)(=O)N/N=C/c2c(C)nn(-c3ccccc3)c2C)cc1,–,56,–,75,–
Cc1ccc(SCc2[nH]nc3c2C2(C(=O)Nc4ccc([N+](=O)[O-])cc42)C(C#N)=C(N)O3)cc1 (stereo unspecified),–,–,–,52,–
O=C(NCc1ccncc1)Nc1ccc(Cl)cc1Cl,–,90.1,–,83.3,–
CCCCC(=O)N(Cc1ccc(-c2ccccc2-c2nn[nH]n2)cc1)[C@H](C(=O)O)C(C)C,·,·,–,·,·
FC(F)(F)c1nc(N2CCCC2)ncc1-c1nnnn1-c1ccccc1,–,82,–,52,–
CCC(C)N(C(=O)CSc1nc(-c2ccccc2)cs1)C1CCS(=O)(=O)C1 (stereo unspecified),2.5,–,–,–,–
COc1cccc(CC(=O)Nn2c(C)nc3ccccc3c2=O)c1,–,–,–,86.6,–
CN(C)c1nc(Oc2ccc(N)cc2)nc(N(C)C)n1,–,–,–,–,–
O=C(/C=C/c1ccccc1Cl)NCCN1CCOCC1,–,–,–,–,–
O=C(O)c1cnn2c(C(F)(F)F)cc(-c3ccco3)nc12,–,–,–,–,–
Cc1ccc(C23CC4CC(CC(NC(=O)NC(C)(C)CO)(C4)C2)C3)cc1,–,73,–,75,–
Cc1ccc(NC(=O)c2cnn(-c3ccccc3)c2NC(=O)c2ccco2)cc1,–,–,·,–,–
O=C(CCn1nc(-c2ccccc2)ccc1=O)N1CCN(c2ccccn2)CC1,–,–,·,–,–
O=S(=O)(Nc1ccc2nc(-c3ccc(Br)o3)[nH]c2c1)c1ccccc1,–,90.6,·,93.8,–
O=C1NCCc2cc3c(cc21)OCO3,·,·,–,·,·
CC1CCc2nn(CC(=O)N3CCc4ccccc43)cc2C1 (stereo unspecified),–,–,–,–,–
CCOC(=O)c1c(C)[nH]c(C(=O)COC(=O)C2CC2C)c1C (stereo unspecified),–,72.8,–,98.3,–
O=C(Cn1c(-c2ccccc2)noc1=O)Nc1ccc(N2CCCCCC2)cc1,–,–,–,–,–
SMILES,CYP2C9 activ,CYP2C19 inh,Cav3 T inh,CYP2C9 inh,CYP2C19 act
CC(/C=N/NC(=O)c1ccncc1)=C\c1ccccc1,–,81.2,–,78.9,–
COc1ccc(C(c2nnnn2CCc2ccccc2)N2CCN(C3CCCC3)CC2)cc1 (stereo unspecified),–,–,–,–,–
O=C(NC1CCSC1=O)c1cccc(C(=O)NC2CCSC2=O)c1 (stereo unspecified),–,–,·,–,–
COc1ccc(NCc2n[nH]nc2-c2ccccc2)cc1Cl,–,96.9,–,86.0,–
Cc1ccc(CCNC(=O)c2ccc(CS(=O)(=O)Cc3ccccc3F)o2)cc1,–,75,–,98,–
Oc1ccc(/C=N/NC2=NCCCCC2)cc1,–,–,–,–,–
COc1cccc(N2CCN(C3CC(=O)N(c4ccc(F)c(Cl)c4)C3=O)CC2)c1 (stereo unspecified),–,–,–,55,–
COCCN1C(=O)c2oc3cc(C)c(C)cc3c(=O)c2C1c1cccc(O)c1 (stereo unspecified),·,·,–,·,·
COc1cccc(C(=O)CSc2nnc(-c3ccco3)n2CC2CCCO2)c1 (stereo unspecified),–,67.0,–,–,–
COc1cccc(-n2c(COc3ccc(C)cc3)nnc2SCC(N)=O)c1,–,67,–,–,–
O=C(NCCN1Cc2ccccc2C1=O)c1cccs1,–,77,–,–,–
Nc1ccc(C#Cc2c(-c3ccsc3)oc3ccc(N4CCOCC4)cc23)cc1,·,·,–,·,·
CN(C(=O)COC(=O)CNS(=O)(=O)/C=C/c1ccccc1)C1CCS(=O)(=O)C1 (stereo unspecified),–,–,–,–,–
COc1ccc2[nH]c(=O)c(CN(CCO)C(=O)c3ccccc3F)cc2c1,–,–,–,–,–
O=C(Cn1cnc2ccccc2c1=O)c1c[nH]c2ccccc12,–,53.4,–,–,–
OCCn1c(SC2CCCCC2)nc2ccccc21,–,–,–,–,–
Cc1cc(NS(=O)(=O)c2ccc(NC(=O)c3ccoc3C)cc2)nc(C)n1,–,–,–,–,–
CC(C)(c1ccccc1)c1ccc(OCCCNCCO)cc1,–,–,–,–,–
COc1cc([N+](=O)[O-])ccc1NC(=O)CCCOc1cccc(C)c1,–,–,-3.4,–,–
CCOC(=O)C(C(=O)Nc1cccc(C)n1)C1CCCCC1 (stereo unspecified),–,80,–,82,–
O=C(Nc1ccccc1Sc1ccccc1)C1CCCO1 (stereo unspecified),–,69,–,–,–
CC1(C)CC(=O)c2sc(NC(=O)c3ccc4ncsc4c3)nc2C1,–,–,–,–,–
CCOc1ccc(C2Nc3ccc4ccccc4c3-c3c2c(=O)oc2ccccc32)cc1 (stereo unspecified),–,52,–,84,–
Cc1ccc2[nH]c3c(=O)n(CCc4cnc[nH]4)cnc3c2c1,–,99,–,97,–
CCc1c(C(=O)NCc2ccccc2Cl)[nH]c(C)c1C(C)=O,–,61,–,66,–
SMILES,CYP2C9 activ,CYP2C19 inh,Cav3 T inh,CYP2C9 inh,CYP2C19 act
CCOc1ccc(C(=O)CN2CCN(S(=O)(=O)c3ccc(Cl)cc3)CC2)cc1,–,58,–,–,–
COc1ccc(-c2cc(C(=O)N3CC4(C)CC3CC(C)(C)C4)no2)cc1 (stereo unspecified),–,–,–,–,–
O=C(Nc1cccc(C(=O)O)c1)/C(=C\c1ccccc1)NC(=O)c1ccccc1Cl,–,–,–,–,–
CCOC(=O)c1nnn(-c2ccc(OC)cc2)c1N,·,·,–,·,·
Cc1ccccc1Cn1cc(NC(=O)c2noc3c2CC(C(C)(C)C)CC3)cn1 (stereo unspecified),–,–,–,–,–
COc1ccc(NC(=O)CSc2nc(-c3ccncc3)nn2CC(=O)N2CCCC2)cc1,–,92,–,83,–
COc1ccc(/C=C2\CCc3ccccc3C2=O)cc1Cn1cccn1,–,78.1,-3.71,–,–
O=C1c2ccccc2S(=O)(=O)c2cc(N3CCC4(CC3)OCCO4)ccc21,·,·,–,·,·
CC1CN(C(=O)c2cccs2)CCN1C(=O)c1cccs1 (stereo unspecified),–,96,–,89,–
Cc1ccccc1CS(=O)(=O)Cc1ccc(C(=O)NCc2cccnc2)o1,–,78,–,–,–
S=C1NCCOCCOCCOCCOCCNC(=S)NCCOCCOCCOCCOCCN1,·,·,–,·,·
O=c1[nH]c(NCCCO)nc2c1C1(CCCC1)Cc1ccccc1-2,–,–,-4.1,–,–
CC(CCc1ccccc1)NC(=O)c1ccc(Cl)nc1 (stereo unspecified),–,–,–,–,–
